Inhibition data for 70 molecules are collected here from PubChem BioAssay AID651661 (Broad Institute, 2012).

Screen size: about 350,000 compounds; about 2,300 (0.66%) were called active.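 How the source made its calls: active means mean inhibition of at least 50% after viability correction, with every replicate also passing that limit; inconclusive means mean reaches 50% but only one of two replicates passes; inactive means the rest.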 Shown is part of a subset that was picked to be rich in actives.

This experiment in a line: blockers of EWS/Fli transcriptional output – A673 cells, NR0B1 luciferase, luminescence, MLPCN library, primary screen (AID 651661).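 Further: firefly luciferase signal divided by Alamar Blue viability fluorescence both relative to DMSO.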 The conditions noted are these: A673 NR0B1-luciferase reporter, viability-normalised; at 12.6 µM; active compounds read high.
In the case of `COc1cccc(NC(=O)N2CC[C@@H]3[C@@H](CO)N(C)c4ccc(-c5cccc(F)c5)cc4[C@@H]32)c1`, the inhibition was -0.284% (inactive).
For `C[C@H]1CN([C@@H](C)CO)C(=O)c2ccccc2-c2ccccc2CO[C@@H]1CN(C)C(=O)CCN(C)C` the value was 2.93% (inactive); for `Cc1ccc(-c2cc(=O)c3ccc(F)cc3[nH]2)cc1`, -5.43% (inactive); for `Cc1ccc(S(=O)(=O)Nc2ccc3c(c2)C(=O)N([C@@H](C)CO)C[C@@H](C)[C@@H](CN(C)Cc2ccc(C(=O)Nc4ccccc4N)cc2)O3)cc1`, 51.7% (active).
For `CC(C)CC#Cc1ccc2c(c1)O[C@H](CN(C)Cc1ccccc1F)[C@@H](C)CN([C@@H](C)CO)S2(=O)=O` the value was -16.5% (inactive).
As for `COC(=O)C(CC#Cc1ccc2c(c1)[C@]1(C(=O)N2)[C@H](c2ccc(O)cc2)N2[C@H](c3ccccc3)[C@H](c3ccccc3)OC(=O)[C@H]2[C@@H]1C(=O)NC[C@H](O)c1ccccc1)C(=O)OC`, the inhibition is -4.53% (inactive).
As for `O=C(C[C@H]1C=C[C@@H](NC(=O)NC2CCCCC2)[C@@H](CO)O1)NCc1ccc(Cl)cc1`, the figure is -5.17% (inactive); as for `CC[n+]1cc(C)ccc1/C=C/c1ccc(N(C)C)cc1`, 57.5% (active); as for `CC(NC(=S)Nc1ccc(OC(F)F)cc1)c1ccc(F)cc1` (stereo not given), 0.035% (inactive).
For `CC(C)Cn1c(N)c(C(=O)COC(=O)CN2C(=O)C3CC=CCC3C2=O)c(=O)n(C)c1=O` (stereo not given) the value was 10.8% (inactive).
Consider `N#CCSc1nc(-c2ccccc2)nc2ccc(F)cc12`, for which the inhibition is 19.1% (inactive).
As for `CCNC(=O)[C@H]1[C@H](CO)[C@H]2Cn3c(ccc(-c4cccc(OC)c4)c3=O)[C@H]2N1Cc1nccs1`, the figure is 2.22% (inactive); as for `COc1ccccc1-n1ccnc1SCC(=O)NC(C)(C)C`, 0.699% (inactive).
For `CCCNC(=O)N1C[C@@H](C)[C@@H](OC)CN(C)C(=O)c2ccc(NC(=O)C3CCC3)cc2OC[C@@H]1C` the value was -1.5% (inactive).
As for `N#Cc1ccc(-c2ccc([C@H]3[C@H](CO)N4C(=O)CN(C(=O)Cc5ccccc5)C[C@@H]34)cc2)cc1`, the figure is -6.19% (inactive).
Turning to `CCOc1cc(/C=C(/C#N)c2ccc(Cl)cc2)cc(Cl)c1OCC(=O)O`, the inhibition is 67.4% (active).
For `CC(=O)Nc1cccc(-c2ccnc3c2CC(C)(C(=O)NCc2ccco2)O3)c1` (stereo not given) the value was 47.3% (inactive).
For `CC(=O)Nc1ccc2nc(NC(=O)CS(=O)(=O)c3ccc(F)cc3)sc2c1` the value was -3.37% (inactive); for `C[C@@H]1CN([C@H](C)CO)C(=O)c2cc(NC(=O)C3CCCCC3)ccc2O[C@@H]1CN(C)CC1CCCCC1`, 1.73% (inactive); for `COc1ccc(-c2csc3ncnc(N4CCN(S(=O)(=O)c5ccccc5C#N)CC4)c23)cc1`, 22.1% (inactive).
For `C[C@H]1CN([C@@H](C)CO)S(=O)(=O)c2ccc(-c3cccc(C#N)c3)cc2O[C@H]1CN(C)C(=O)c1ccccc1` the value was 4.97% (inactive).
For the molecule `Cc1ccccc1S(=O)(=O)N1[C@H](CO)[C@@H](c2ccc(-c3ccccc3)cc2)[C@@H]1C#N`, the inhibition was 18.6% (inactive).
As to `O=C(O)CCCCCNc1ncnc2ccc(Br)cc12`, the inhibition is -0.908% (inactive).
As for `CC1(C(=O)Nc2cccnc2)Cc2c(-c3ccccc3)ccnc2O1` (stereo not given), the figure is -3.3% (inactive); as for `C[C@@H]1CN([C@H](C)CO)C(=O)c2cc(NC(=O)Nc3ccc4c(c3)OCO4)ccc2O[C@@H](C)CCCCO[C@@H]1CN(C)Cc1ccc2c(c1)OCO2`, 11.6% (inactive); as for `CCN1/C(=C\c2ccc3ccccc3[n+]2CC)Sc2cc(C)ccc21`, 56.7% (active).
For the molecule `O=C(c1cnccn1)N1CC(=O)N2[C@H](C1)[C@@H](c1ccc(C#CC3CCCCC3)cc1)[C@@H]2CO`, the inhibition is -6.01% (inactive).
For `Cc1ccc2nc(-c3ccncc3)cc(C(=O)Nc3ccc(OC(F)F)cc3)c2c1` the value was 54% (active).
For `CN(C)CCN1CCN(c2cc(-c3cccc(Cl)c3)nc3ccnn23)CC1` the value was 1.41% (inactive); for `Cc1nnc(NC(=O)CSc2nccn2-c2cccc(C)c2C)s1`, 60.5% (active); for `C[C@@H]1CCCCO[C@@H](CN(C)C(=O)c2ccccc2)[C@H](C)CN([C@@H](C)CO)C(=O)c2cc(NS(=O)(=O)c3cn(C)cn3)ccc2O1`, -5.15% (inactive).
For `Cc1ccc2[nH]c(=O)c(CC(=O)O)c(-c3ccccc3)c2c1` the value was -1.99% (inactive); for `Cc1cccc(CNS(=O)(=O)c2ccc(-c3cnc(C4CC4)o3)cc2)c1`, -1.32% (inactive); for `COc1ccc(NC(=O)N[C@@H]2C=C[C@H](CC(=O)NC3CCC3)O[C@@H]2CO)cc1`, 3.89% (inactive).
In the case of `O=C(c1ccccc1)N1CCN(c2cc(-c3ccccc3)nc3cc(-c4cccc(Cl)c4)nn23)CC1`, the inhibition was -22.8% (inactive).
For `COc1cccc(S(=O)(=O)N(C)C[C@@H]2Oc3ncc(-c4cccc(C(=O)N(C)C)c4)cc3C(=O)N([C@H](C)CO)C[C@H]2C)c1` the value was -6.58% (inactive).
For `CN1CCN(CCCNC(=O)c2ccc(/C=C3\Oc4ccccc4N(Cc4ccc(Cl)cc4)C3=O)cc2)CC1`, the inhibition is 62.2% (active).
Regarding `O=C(C1CCOCC1)N1C[C@H]2[C@@H](c3ccccc31)[C@@H](CO)N2Cc1ccccc1`, the inhibition is 2.37% (inactive).
As for `Cc1noc(C)c1NC(=O)Nc1ccc2c(c1)CC(=O)N([C@@H](C)CO)C[C@@H](C)[C@@H](CN(C)Cc1ccc(Cl)c(Cl)c1)O2`, the figure is 64.4% (active); as for `O=C(C1CC1)N1CC(=O)N2[C@H](CO)[C@@H](c3ccc(-c4ccccc4F)cc3)[C@@H]2C1`, -0.073% (inactive); as for `CN(c1ccc2nc3ccccc3c(=O)n2n1)C1CCCCC1`, 84.9% (active).
For `Cc1ccc(S(=O)(=O)NC[C@H]2CC[C@@H]3[C@@H](CN3Cc3ccccc3C(=O)O)O2)cc1` the value was 4.08% (inactive); for `Cc1nc2ccccc2n1CC(=O)N/N=C/c1cccs1`, 3.45% (inactive); for `Cc1cccc(N(C)C(=O)c2cc3c(=O)[nH]c4ccc(C)cc4c3s2)c1`, 65% (active).
As for `CCOC(=O)C(=Cc1ccccc1)C(=O)c1ccccc1`, the figure is -15.6% (inactive); as for `O=C(C1CCOCC1)N1CC(=O)N2[C@H](CO)[C@H](c3ccc(C#Cc4cccc(F)c4)cc3)[C@H]2C1`, 3.5% (inactive).
Regarding `O=C(CCl)Nc1cccc(CP(=O)(c2ccccc2)c2ccccc2)c1`, the inhibition was 28.2% (inactive).
As for `CCCN1C[C@@H](C)[C@@H](OC)CN(C)C(=O)c2ccc(NC(=O)c3ccc(F)cc3)cc2OC[C@@H]1C`, the figure is -2.15% (inactive); as for `CN1CCN(C(=O)C[C@H]2CC[C@H]3[C@H](COc4ccc(NC(=O)C5CC5)cc4C(=O)N3C)O2)CC1`, 0.362% (inactive).
For `COc1cccc(CNC(=O)c2nnn(CC(=O)Nc3cc(Cl)ccc3C)c2N)c1` the value was 2.98% (inactive).
For `COCC(=O)N1[C@H](CO)[C@H](c2ccccc2)C12CN(C(=O)NC1CCCCC1)C2` the value was -12.4% (inactive).
On to `COc1ccc(C#Cc2ccc3c(c2)[C@]2(C(=O)N3)[C@H](c3ccccc3OCCO)N3[C@H](c4ccccc4)[C@H](c4ccccc4)OC(=O)[C@H]3[C@@H]2C(=O)N2CCCCCCC2)cc1`, for which the inhibition is 7.03% (inactive).
With `Brc1ccc2ncnc(NCc3cccnc3)c2c1`, the inhibition was -8.78% (inactive).
Turning to `C[C@@H]1CN([C@@H](C)CO)C(=O)Cc2cc(NC(=O)CCCN(C)C)ccc2O[C@@H]1CN(C)Cc1ccc(-c2ccccc2)cc1`, the inhibition was 17.3% (inactive).
As for `O=C(C[C@@H]1CC[C@H](NC(=O)C2CC2)[C@H](CO)O1)NCc1ccccc1Cl`, the figure is -4.63% (inactive).
With `Cc1noc(C)c1NC(=O)N(C)C[C@@H]1Oc2ccc(NC(=O)CCN3CCOCC3)cc2CC(=O)N([C@H](C)CO)C[C@@H]1C`, the inhibition is -3.43% (inactive).
As for `COc1ccc(-c2noc(CNC(=O)C(C)Oc3ccccc3)n2)cc1` (stereo not given), the figure is -7.08% (inactive); as for `O=C(C1CCC1)N1CC[C@@H]2[C@H]1c1cc(C#Cc3ccc(F)cc3)ccc1N[C@@H]2CO`, 11% (inactive); as for `COc1ccccc1-n1c(CNC(=O)c2ccccc2)nnc1SCC(=O)Nc1nnc(C)s1`, 4.12% (inactive).
As for `C[C@H]1CN([C@@H](C)CO)C(=O)c2ccccc2-c2ccccc2CO[C@H]1CN(C)Cc1ccc(-c2ccccc2)cc1`, the figure is 8.23% (inactive).
For `COCC(=O)Nc1ccc2c(c1)OC[C@@H](C)N(CCc1ccccc1)C[C@H](C)[C@@H](OC)CN(C)C2=O` the value was 53.4% (active).
Consider `COc1cccc(S(=O)(=O)N[C@H]2CC[C@H](CCN)O[C@H]2CO)c1`, for which the inhibition was -10.4% (inactive).
As for `Clc1ccc2nc(-c3ccccc3)nc(C(Cl)Cl)c2c1`, the figure is 68.5% (active); as for `CNC[C@H]1Oc2ccc(N(C)C)cc2CC(=O)N([C@@H](C)CO)C[C@@H]1C`, 14.1% (inactive); as for `C[C@@H]1CCCCO[C@H](CN(C)CC2CCCCC2)[C@H](C)CN([C@H](C)CO)C(=O)c2cc(NC(=O)Nc3ccc(F)cc3)ccc2O1`, -1.9% (inactive).
As for `S=C(c1ccc(-c2ccccc2)o1)N1CCCCC1`, the figure is -59.7% (inactive); as for `C(=N\Nc1ccc2ccccc2n1)/c1ccc2c(c1)OCO2`, 59.1% (active).
As for `COc1ccc(CNC(=O)C[C@@H]2C=C[C@@H](NC(=O)c3ccc4c(c3)OCO4)[C@@H](CO)O2)cc1`, the figure is -0.519% (inactive).
With `Cc1ccc(S(=O)(=O)Nc2ccc3c(c2)C(=O)N([C@@H](C)CO)C[C@H](C)[C@@H](CN(C)CC2CC2)O3)cc1`, the inhibition is -3.89% (inactive).
For the molecule `CO[C@H](C(=O)N(C)C[C@@H]1OCc2ccccc2-c2c(n(C)c3ccccc23)C(=O)N([C@@H](C)CO)C[C@H]1C)c1ccccc1`, the inhibition is 8.3% (inactive).
